According to article PMC4552634, “A New Set of Chemical Starting Points with Plasmodium falciparum Transmission-Blocking Potential for Antimalarial Drug Discovery” (PLoS ONE, 2015):
The campaign covered roughly 13,000 compounds. About 3,200 (25%) showed an effect of 50% or more. This is one part of the list.

Test system: P. falciparum stage V gametocytes
Set-up: BacTiter-Glo ATP luminescence viability of purified stage V gametocytes in 384-well plates, per cent inhibition versus DMSO
Details: 48 h, 5 µM; inhibitor

| SMILES | % Inhibition [%] |
| --- | --- |
| CCc1c(CCNCCCCCCNCCc2ccc(Br)cc2)ccc(O)c1O [TCMDC-132044] | 115.9 |
| CN(C)Cc1ccc(-c2ccc(NC(=O)c3ccc4c(=O)n(Cc5ccoc5)cnc4c3)cc2)cc1 [TCMDC-132368] | 79.58 |
| N#CCc1ccc(Nc2nccc(Nc3ccc(Oc4ccccc4)cc3)n2)cc1 [TCMDC-138577] | 4.825 |
| Cc1cccc2[nH]c(-c3ccc(-c4ccc(NC(=O)C5CCN(C)CC5)cc4)cc3)nc12 [TCMDC-132182] | 81.12 |
| COc1ccc(CNC(=O)c2cnc3cc(-c4c(C)noc4C)ccc3c2Nc2ccccc2C(C)(C)C)cc1.Cl [TCMDC-136367] | -23.94 |
| c1ccc(Oc2ccc(Nc3ccnc(Nc4cccc(CNCCCN5CCOCC5)c4)n3)cc2)cc1 [TCMDC-138615] | 95.32 |
| COc1ccc2nc(C)cc(NN=Cc3ccccc3Cl)c2c1 [TCMDC-142078] | -47.04 |
| CC(C)NCc1cccc(-c2ccc(NC(=O)c3cccc(C#N)c3)cc2)c1 [TCMDC-132672] | -57.78 |
| CCC(CC(C)C(=O)O)=C(c1ccccc1)c1ccccc1 (centres unmarked) [TCMDC-131707] | -2.137 |
| CCOC(=O)c1cc2c(CCN3C(=O)c4ccccc4C3=O)cn(C)c2cc1-c1ccncc1 [TCMDC-138099] | 108.6 |
| COc1cc2c(cc1C(F)(F)F)N(C(=O)Nc1cc(OC(F)(F)F)cc(-c3cccnc3)c1)CC2 [TCMDC-139046] | -1.066 |
| Cc1nc(-c2cccc(C(=O)N(Cc3cncn3Cc3cccc(C(F)(F)F)c3)CC3CC3)c2)cs1 [TCMDC-132462] | -20.16 |
| O=C(Nc1ccc(Cl)cc1)c1ccc(CN2CCCN(Cc3cccc(O)c3)CC2)cc1 [TCMDC-136406] | -22.52 |
| Clc1ccc(CNC2CCN(CC3CCCCC3)CC2)cc1 [TCMDC-141658] | -44.47 |
| COc1ccc(CNCCCCCCNCc2ccc(OC)c3ccccc23)c2ccccc12 [TCMDC-137631] | 111.4 |
| COc1ccc(Nc2nc(NCc3ccc(-n4ccnc4)cc3)cc(-c3ccc(OC)cc3)n2)cc1 [TCMDC-134025] | -3.76 |
| Cc1cccc2[nH]c(-c3ccc(-c4cccc(NC(=O)NCc5ccccc5)c4)cc3)nc12 [TCMDC-133162] | -12.85 |
| CCCn1c(Sc2ccc(C#N)c([N+](=O)[O-])c2)nnc1-c1cc(OC)cc(OC)c1 [TCMDC-135577] | 43.88 |
| O=C(Nc1ccc(-c2cccc(-c3nc4ccccc4[nH]3)c2)cc1)Nc1ccc(F)c(F)c1F [TCMDC-133237] | 3.705 |
| COc1ccc(C2CC(=O)C3=C(C2)NC(C)=C(C(=O)OC(C)C)C3c2cccc(O)c2)cc1OC (centres unmarked) [TCMDC-125636] | 49.05 |
| Cc1cc(NCC(C)C)c2[nH]nc(-c3ccccc3)c2n1 [TCMDC-131557] | -38.79 |
| CC(Cc1ccc(NC(=O)c2ccc(CC(C)NCc3ccc(Cl)cc3)cc2)cc1)NCCc1cccc(Cl)c1 (centres unmarked) [TCMDC-139810] | 112.2 |
| O=C(Nc1cccc(-c2ccc(-c3nc4ccc(F)cc4[nH]3)cc2)c1)c1ccncc1 [TCMDC-136961] | -22.91 |
| NC(N)=NC(=O)Nc1cc(Cl)c(Cl)c(C(F)(F)F)c1 [TCMDC-137511] | -11.78 |
| O=C(Nc1cccc(-c2ccc(CN3CCCC3)cc2)c1)c1ccc(Cl)cc1 [TCMDC-132630] | 10.82 |

| SMILES | % Inhibition [%] |
| --- | --- |
| Cc1ccc2c(N/N=C/c3ccccc3[N+](=O)[O-])cc(C)nc2c1 [TCMDC-142071] | 26.69 |
| O=C(O)C(F)(F)F.OCCN1CCN(Cc2cccc(-c3ccc(-c4nc5cc(C(F)(F)F)ccc5[nH]4)s3)c2)CC1 [TCMDC-133028] | 0.1652 |
| Oc1c(C(Nc2nc3ccccc3s2)c2ccccc2)ccc2cccnc12 (centres unmarked) [TCMDC-125565] | 82.54 |
| COC(=O)c1cc(C(=O)CN(Cc2ccccc2)C(C)C)ccc1O [TCMDC-131766] | 18.13 |
| CC(=O)c1ccc(NC(=O)NNC(=O)c2ccc(CCN3CCC(c4nc(COCC(F)(F)F)c(-c5ccc(F)cc5)o4)CC3)cc2)cc1 [TCMDC-131905] | -7.106 |
| Cc1cc(Nc2ccccc2)nc(Nc2ccccc2)n1 [TCMDC-124214] | 11.37 |
| O=[N+]([O-])c1cccc(NC(=S)N2CCCN(Cc3ccc(Cl)cc3Cl)CC2)c1 [TCMDC-141017] | 68.72 |
| CCn1ccc2c(N3CCCS3(=O)=O)cc(C(=O)N[C@@H](Cc3ccccc3)[C@H](O)CNC(C)(C)c3cccc(OC)c3)cc21 [TCMDC-134672] | 43.65 |
| NC1=NC(c2ccccc2)(c2ccccc2)C(=O)N1CC=Cc1ccccc1 [TCMDC-136505] | -58.42 |
| CCOC(=O)c1ccc(N2CCN(CCCNC(=O)/C(=C/C=C/c3cc4cc(Cl)c(Cl)cc4[nH]3)OC)CC2)cc1 [TCMDC-139306] | -53.61 |
| CCCOc1ccc(-c2nonc2NC(=O)c2cccc(OC)c2)cc1OCCC [TCMDC-124765] | 56.26 |
| O=C(Nc1ccc(Cl)cc1Cl)NC1CCN(CCCCCNC(=O)C2CC2c2ccc(Cl)c(Cl)c2)CC1 (stereo not drawn) [TCMDC-136257] | 1.836 |
| COc1ccc(O)c(Cc2cnc3nc(N)nc(N)c3c2C)c1 [TCMDC-137998] | -28.9 |
| O=C(NC1CCN(CCN2CCC(c3c[nH]c4ccccc34)CC2)CC1)c1ccc(-c2ccc(C(F)(F)F)cc2)cc1 [TCMDC-138845] | 66.39 |
| CC(=O)Nc1cccc(C(=O)Nc2cccc(-c3cccc(-c4nc5ccc(F)cc5[nH]4)c3)c2)c1 [TCMDC-132137] | 91.99 |
| Cc1[nH]c2cc(Cl)ccc2c1C1=CCN(CCCCC2(C)C(=O)Nc3ccccc32)CC1 (stereo not drawn) [TCMDC-140945] | -53 |
| O=C(Nc1ccc(Cl)cc1)c1cccc(S(=O)(=O)NC2CCN(CC3CCCCC3)CC2)c1 [TCMDC-132807] | 80.59 |
| CC[C@H](NC(=O)c1ccc(NC(=O)OC(C)(C)C)cc1)C(=O)N[C@@H](CO)C(=O)NCCCCc1ccccc1 [TCMDC-137189] | 5.299 |
| Cc1cc(N[C@@H](Cc2ccccc2)C(=O)NCc2cccc(F)c2)nc(NCCOc2ccccc2)n1 [TCMDC-134756] | 40.03 |
| Cc1cc(=O)[nH]c(-n2nc(C)cc2NC(=O)C(c2ccccc2)c2ccccc2)n1 [TCMDC-124945] | 2.872 |
| COc1cc(C(=O)NC2CCN(Cc3ccccc3)CC2)ccc1-c1nc2cc(Cl)c(Cl)cc2[nH]1 [TCMDC-140078] | -56.44 |
| Cc1cc(N[C@@H](Cc2ccccc2)C(=O)Nc2ccccc2)nc(NCCc2ccccn2)n1 [TCMDC-134749] | 53.15 |
| O=c1[nH]ccc2nc(N[C@@H]3CCNC3)nc(Nc3cccc(S(=O)(=O)N4CCOCC4)c3)c12 [TCMDC-135047] | 89.83 |
| Cc1cc(N(C)C2CCN(C)CC2)nc(Nc2ccc(Cl)cc2)n1 [TCMDC-132418] | 22.03 |
| COc1ccc(CNC(=O)Nc2cccc(-c3csc(N=C(N)N)n3)c2)cc1 [TCMDC-139554] | 8.01 |

| SMILES | % Inhibition [%] |
| --- | --- |
| CCCC(N)C(=O)NC1CCN(c2c(F)c(N)c3c(=O)c(C(=O)O)cn4c3c2Oc2ccccc2-4)C1 (centres unmarked) [TCMDC-125701] | 40.26 |
| OC(CNCc1cccc(Oc2ccc(Cl)cc2)c1)c1cc(C(F)(F)F)cc(C(F)(F)F)c1 (centres unmarked) [TCMDC-140302] | 49.58 |
| CCOc1cc(Cc2cnc(N)nc2N)cc(OC)c1OC [TCMDC-137664] | -4.101 |
| O=C(NCCCCN1CCN(c2nsc3ccccc23)CC1)c1ccccc1C(=O)NCCCCN1CCN(c2nsc3ccccc23)CC1 [TCMDC-137241] | 54.48 |
| COc1ccc(CNCc2ccccc2)cc1-c1cccc(S(=O)(=O)NCCN2CCCC2)c1 [TCMDC-132268] | 57.83 |
| CC(=O)Nc1nc(C(=O)Nc2cccc(-c3cccc(-c4nc5c(C)cccc5[nH]4)c3)c2)cs1 [TCMDC-137130] | -6.466 |
| CC(CN(C)C)C(=O)Nc1cccc(-c2cccc(-c3nc4ccccc4[nH]3)c2)c1 (centres unmarked) [TCMDC-137101] | 94.09 |
| Cc1nc(N/C=C/c2ccc(O)cc2)cc(N2CCCC2)n1 [TCMDC-135162] | 20.32 |
| COc1ccc(NC(=O)N2CCc3ccc(OCCN(C(C)C)C(C)C)cc32)cc1C(F)(F)F [TCMDC-140253] | -24.24 |
| CC(C)CC(NC(=O)c1cccc(OCCN2CCOCC2)c1)C(=O)NC(/C=N/NC(=O)c1ccccc1)CCc1ccccc1 (centres unmarked) [TCMDC-135464] | 15.6 |
| O=c1cc(NCCCNCc2cc3c(Cl)cc(Cl)cc3[nH]2)[nH]c2ccccc12 [TCMDC-139789] | 2.174 |
| CCCCOc1ccc(C(O)C(CN2CCCCC2)c2ccccc2)cc1 (centres unmarked) [TCMDC-124252] | 4.712 |
| CCc1c[nH]c2c(N3CCCS3(=O)=O)cc(C(=O)N[C@@H](Cc3ccccc3)[C@H](O)CNC(C)(C)CCCC(C)C)cc12 [TCMDC-135168] | 100.1 |
| CC(=O)c1ccc2nc[nH]c(=O)c2c1 [TCMDC-138172] | 115.1 |
| CCN(C(=O)CSc1cc(C)c2cc(C)cc(C)c2n1)C1CCS(=O)(=O)C1 (centres unmarked) [TCMDC-123568] | -6.938 |
| Cc1c(C(=O)Nc2cc(Sc3ccc(F)cc3)cc([N+](=O)[O-])c2)sc2ncn(Cc3ccccc3F)c(=O)c12 [TCMDC-125703] | 1.963 |
| Cc1cc(N2C(N)=NC(N)=NC2(C)C)ccc1Cl [TCMDC-137705] | -13.35 |
| COc1ccc(Nc2ncc3c(-c4ccc(NC(=O)c5cccc(C(F)(F)F)c5)cc4)c[nH]c3n2)cc1OC [TCMDC-138863] | -42.22 |
| CCOC(=O)CCCCOc1c(OC)cc(Cc2cnc(N)nc2N)cc1OC [TCMDC-137291] | 2.332 |
| NC(N)=NN=Cc1c[nH]c2ccc(-c3ccccc3)cc12 [TCMDC-138961] | -59.33 |
| O=C(Nc1cccc(CN2CCCN(Cc3cccc(Cl)c3)CC2)c1)c1ccc(-c2ccccc2)cc1 [TCMDC-141837] | -76.33 |
| OCCOCCNCc1cccc(C#Cc2cc3ncnc(Nc4ccc(OCc5cccc(F)c5)c(Cl)c4)c3s2)n1 [TCMDC-138843] | -31.63 |
| CC(C)Sc1nc2c(c(=O)n1Cc1ccco1)C1(CCCC1)Cc1ccccc1-2 [TCMDC-125844] | 9.662 |
| CN(C)c1ccc(-c2nnc(Sc3ccc(C#N)c([N+](=O)[O-])c3)n2Cc2ccco2)cc1 [TCMDC-135611] | 2.069 |
